{
  "source": "paper PMC5700166",
  "data": [
    {"biological_target": "GST-Hu-p50 (Homo sapiens, UniProt P19838 7-356)", "sequence (P19838 7-356)": "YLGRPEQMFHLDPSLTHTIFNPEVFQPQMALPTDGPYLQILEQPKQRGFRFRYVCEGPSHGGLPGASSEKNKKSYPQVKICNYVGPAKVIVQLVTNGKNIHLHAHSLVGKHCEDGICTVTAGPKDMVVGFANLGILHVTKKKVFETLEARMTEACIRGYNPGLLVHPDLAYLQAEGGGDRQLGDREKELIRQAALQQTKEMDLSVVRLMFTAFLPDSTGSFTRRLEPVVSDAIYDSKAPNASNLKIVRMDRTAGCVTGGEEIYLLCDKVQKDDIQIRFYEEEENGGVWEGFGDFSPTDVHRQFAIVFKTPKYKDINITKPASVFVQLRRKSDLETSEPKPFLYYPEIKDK", "assay": "protein-binding microarray (PBM); PBM: ~300 nM protein, 6 mM HEPES pH 7.8, 80 mM KCl, 0.5 mM EDTA, 0.5 mM EGTA, 6% glycerol, 35 ng/ul poly-dIdC, 1% milk, 1 h, room temperature; Ap Aiptasia and Nv Nematostella (sea anemones) / Co Capsaspora / Aq Amphimedon (sponge) / Dm Drosophila / Hu human; RHD is the Rel homology domain; high values mean tight binding", "settings": "dsDNA, one strand shown", "units": {"binding signal": "z-score"}, "values": [
      {"sequence": "CCGATTAACATCACCCCAGCCCCTGATGTTAATCGGGTCTTGATTCGCTTGACGCTGCTG", "binding signal": 2.68},
      {"sequence": "CCGATTAACATCAATATTTACCCTGATGTTAATCGGGTCTTGATTCGCTTGACGCTGCTG", "binding signal": 3.16},
      {"sequence": "CCGATTAACATCAGGGATTTTCATGATGTTAATCGGGTCTTGATTCGCTTGACGCTGCTG", "binding signal": 4.44},
      {"sequence": "CCGATTAACATCAGAAGATTCCCTGATGTTAATCGGGTCTTGATTCGCTTGACGCTGCTG", "binding signal": 4.09},
      {"sequence": "CCGATTAACATCAGGGAATTCACTGATGTTAATCGGGTCTTGATTCGCTTGACGCTGCTG", "binding signal": 4.11},
      {"sequence": "CCGATTAACATCAGAAATCCCACTGATGTTAATCGGGTCTTGATTCGCTTGACGCTGCTG", "binding signal": 2.66},
      {"sequence": "CCGATTAACATCAGGAAAAGCCCTGATGTTAATCGGGTCTTGATTCGCTTGACGCTGCTG", "binding signal": 2.56},
      {"sequence": "CCGATTAACATCAGGGGGGGCACTGATGTTAATCGGGTCTTGATTCGCTTGACGCTGCTG", "binding signal": 3.87},
      {"sequence": "CCGATTAACATCAAAACAACCCCTGATGTTAATCGGGTCTTGATTCGCTTGACGCTGCTG", "binding signal": 3.88},
      {"sequence": "CCGATTAACATCAAAAATCCCATTGATGTTAATCGGGTCTTGATTCGCTTGACGCTGCTG", "binding signal": 3.48},
      {"sequence": "CCGATTAACATCAGGGGGGACAATGATGTTAATCGGGTCTTGATTCGCTTGACGCTGCTG", "binding signal": 3.69},
      {"sequence": "CCGATTAACATCAATCGTCCCCCTGATGTTAATCGGGTCTTGATTCGCTTGACGCTGCTG", "binding signal": 3.44},
      {"sequence": "CCGATTAACATCAAAACTTCCCATGATGTTAATCGGGTCTTGATTCGCTTGACGCTGCTG", "binding signal": 2.96},
      {"sequence": "CCGATTAACATCAGGGACTCCCATGATGTTAATCGGGTCTTGATTCGCTTGACGCTGCTG", "binding signal": 3.34},
      {"sequence": "CCGATTAACATCAAATGACCCCCTGATGTTAATCGGGTCTTGATTCGCTTGACGCTGCTG", "binding signal": 2.89},
      {"sequence": "CCGATTAACATCAGGGGTTCCACTGATGTTAATCGGGTCTTGATTCGCTTGACGCTGCTG", "binding signal": 2.51},
      {"sequence": "CCGATTAACATCAGGAATGTCCCTGATGTTAATCGGGTCTTGATTCGCTTGACGCTGCTG", "binding signal": 3.77},
      {"sequence": "CCGATTAACATCACGTCCCCCCCTGATGTTAATCGGGTCTTGATTCGCTTGACGCTGCTG", "binding signal": 3.7},
      {"sequence": "CCGATTAACATCAGGGAGATTTGTGATGTTAATCGGGTCTTGATTCGCTTGACGCTGCTG", "binding signal": 3.58},
      {"sequence": "CCGATTAACATCAGGAACGCCCCTGATGTTAATCGGGTCTTGATTCGCTTGACGCTGCTG", "binding signal": 3},
      {"sequence": "CCGATTAACATCAGGGAGGGTAATGATGTTAATCGGGTCTTGATTCGCTTGACGCTGCTG", "binding signal": 1.6},
      {"sequence": "CCGATTAACATCAGGGAGATACCTGATGTTAATCGGGTCTTGATTCGCTTGACGCTGCTG", "binding signal": 3.08},
      {"sequence": "CCGATTAACATCAAGGATTTCCCTGATGTTAATCGGGTCTTGATTCGCTTGACGCTGCTG", "binding signal": 4.33},
      {"sequence": "CCGATTAACATCAGGCCTCCCCCTGATGTTAATCGGGTCTTGATTCGCTTGACGCTGCTG", "binding signal": 4.37},
      {"sequence": "CCGATTAACATCAGATACCCCCCTGATGTTAATCGGGTCTTGATTCGCTTGACGCTGCTG", "binding signal": 4.1},
      {"sequence": "CCGATTAACATCAGGCGAGTCCCTGATGTTAATCGGGTCTTGATTCGCTTGACGCTGCTG", "binding signal": 2.61},
      {"sequence": "CCGATTAACATCAAAAATTCCGGTGATGTTAATCGGGTCTTGATTCGCTTGACGCTGCTG", "binding signal": 3.12},
      {"sequence": "CCGATTAACATCAGGGGGTAATATGATGTTAATCGGGTCTTGATTCGCTTGACGCTGCTG", "binding signal": 4.43},
      {"sequence": "CCGATTAACATCACCCATCCCCCTGATGTTAATCGGGTCTTGATTCGCTTGACGCTGCTG", "binding signal": 4.2},
      {"sequence": "CCGATTAACATCAAGGGAAACCCTGATGTTAATCGGGTCTTGATTCGCTTGACGCTGCTG", "binding signal": 2.93},
      {"sequence": "CCGATTAACATCAGGGATTCACCTGATGTTAATCGGGTCTTGATTCGCTTGACGCTGCTG", "binding signal": 4.55},
      {"sequence": "CCGATTAACATCAGGTTTTTCCATGATGTTAATCGGGTCTTGATTCGCTTGACGCTGCTG", "binding signal": 1.41},
      {"sequence": "CCGATTAACATCAGAAATCCCGATGATGTTAATCGGGTCTTGATTCGCTTGACGCTGCTG", "binding signal": 2.55},
      {"sequence": "CCGATTAACATCAGGGGGAAGCATGATGTTAATCGGGTCTTGATTCGCTTGACGCTGCTG", "binding signal": 4.74},
      {"sequence": "CCGATTAACATCATCAGGGAAAATGATGTTAATCGGGTCTTGATTCGCTTGACGCTGCTG", "binding signal": 2.83},
      {"sequence": "CCGATTAACATCACCGATTTCCCTGATGTTAATCGGGTCTTGATTCGCTTGACGCTGCTG", "binding signal": 3.65},
      {"sequence": "CCGATTAACATCAAAATTTCACCTGATGTTAATCGGGTCTTGATTCGCTTGACGCTGCTG", "binding signal": 3.28},
      {"sequence": "CCGATTAACATCACATATACCCCTGATGTTAATCGGGTCTTGATTCGCTTGACGCTGCTG", "binding signal": 2.14},
      {"sequence": "CCGATTAACATCAGGCTTTTCCCTGATGTTAATCGGGTCTTGATTCGCTTGACGCTGCTG", "binding signal": 3.4}
    ]}
  ]
}
